“And” between values parts separate entries of the source, which are not always exact repeats. Equal entries are not always repeated. Records with an inconclusive call do not appear. A call without a number means that no potency is given here. The source made the active and inactive calls. Unless noted, calls follow the shape of the dose curve; as a rule, active = well fitted cell-killing curve with a large enough effect in the repeat runs; inconclusive = weak or mixed curves, or effect the other way; inactive = no such curve, though single readings can be large or run the other way.
Test: qHTS assay for small molecule activators of the heat shock response signaling pathway - cell viability counter screen (AID 743209); also: nearly all actives have a fitted effect of over 50% in size
Conditions: HSE-bla HeLa viability, CellTiter-Glo luminescence, 5 h; series mostly up to 62.6 µM
How it was run: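 Luminescence from CellTiter-Glo, added after the beta-lactamase FRET read, gave the viability signal. Cells were HSE-bla HeLa treated with DMSO-dissolved compounds for 5 h at 37 C following overnight plating.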
Potency is read from the fitted curve at half-maximal effect.

SMILES	Potency
CC1(C)CN=C(NN=C(/C=C/c2ccc(C(F)(F)F)cc2)/C=C/c2ccc(C(F)(F)F)cc2)NC1	24.5 µM (active)
CCCCCCCCCBr	inactive
c1ccc2cc3c(cc2c1)-c1cccc2cccc-3c12	inactive
CCCCCCCCCCCCCC[P+](CCCCCC)(CCCCCC)CCCCCC (tested in a mixture with another compound)	3.47 µM (active)
CCCCCCCCCCCCCCCC[N+](C)(C)C	21.1 µM (active) and 43.6 µM (active)
Cc1cc(C)c(C2=C(OC(=O)CC(C)(C)C)C3(CCCC3)OC2=O)c(C)c1	inactive
CC[C@H](C)[C@H]1O[C@]2(C=C[C@@H]1C)C[C@@H]1C[C@@H](C/C=C(\C)[C@@H](O[C@H]3C[C@H](OC)[C@@H](O[C@H]4C[C@H](OC)[C@@H](O)[C@H](C)O4)[C@H](C)O3)[C@@H](C)/C=C/C=C3\CO[C@@H]4[C@H](O)C(C)=C[C@@H](C(=O)O1)[C@]34O)O2	12.9 µM (active)
C[C@@H]1CC[C@@]2(OC1)O[C@H]1[C@@H](O)[C@H]3[C@@H]4CC[C@H]5C[C@@H](O[C@@H]6O[C@H](CO)[C@H](O[C@@H]7O[C@H](CO)[C@@H](O)[C@H](O[C@@H]8OC[C@@H](O)[C@H](O)[C@H]8O)[C@H]7O[C@@H]7O[C@H](CO)[C@@H](O)[C@H](O[C@@H]8O[C@H](CO)[C@@H](O)[C@H](O)[C@H]8O)[C@H]7O)[C@H](O)[C@H]6O)[C@H](O)C[C@]5(C)[C@H]4CC[C@]3(C)[C@H]1[C@@H]2C	29.2 µM (active)
O=[N+]([O-])c1ccc2ccc3cccc4ccc1c2c34	inactive
O=[N+]([O-])c1cc(C(F)(F)F)c(Cl)c([N+](=O)[O-])c1Cl	2.19 µM (active)
CC(C)[C@H](C(=O)OC(C#N)c1cccc(Oc2ccccc2)c1)c1ccc(OC(F)F)cc1 (stereo partly drawn)	inactive
Cc1cc(C)cc(OP(=O)(Oc2cc(C)cc(C)c2)Oc2cc(C)cc(C)c2)c1	inactive
CC(C)CC(C)N (stereo not drawn)	inactive
Nc1ccccc1C(=O)OC/C=C/c1ccccc1	34.8 µM (active)
CC(C)[C@H](C(=O)O[C@H](C#N)c1cccc(Oc2ccccc2)c1)c1ccc(Cl)cc1	inactive
Clc1ccc(C(c2ccccc2Cl)C(Cl)(Cl)Cl)cc1 (stereo not drawn)	inactive
C[C@]12Cc3nonc3C[C@@H]1CC[C@@H]1[C@@H]2CC[C@@]2(C)[C@H]1CC[C@]2(C)O	inactive
C=CC(=O)OCCCCOC(=O)C=C	5.49 µM (active)
CCC(C)(C)C(=O)OC1=C(c2ccc(Cl)cc2Cl)C(=O)OC12CCCCC2	54.9 µM (active)
N#CSCSC#N	19.9 µM (active) and 12.2 µM (active)
ClC1=C(Cl)[C@]2(Cl)[C@H]3[C@H]([C@H]4C=C[C@H]3C4)[C@@]1(Cl)C2(Cl)Cl	inactive
CC(C)OC(=O)C(O)(c1ccc(Cl)cc1)c1ccc(Cl)cc1	inactive
FC(Cl)(Cl)Cl	inactive
C[C@@H]1O[C@@H](O[C@H]2C[C@@H](O)[C@]3(CO)[C@H]4[C@H](O)C[C@]5(C)[C@@H](C6=CC(=O)OC6)CC[C@]5(O)[C@@H]4CC[C@]3(O)C2)[C@H](O)[C@H](O)[C@H]1O	20.8 nM (active) and 266 nM (active)
O=C1NCN(c2ccccc2)C12CCN(CC1COc3ccccc3O1)CC2 (stereo not drawn)	inactive
Cc1cc(N=Nc2ccccc2C)ccc1N	inactive
Oc1c(Cl)c(Cl)cc(Cl)c1Cl	inactive
CCCCCCCCCCCCBr	inactive

Test: qHTS assay for small molecule activators of the heat shock response signaling pathway (AID 743210; active = well fitted activation curve with a large enough effect in the signal ratio in the repeat runs, with a control signal flat, not every such curve was filed as active; the % refers to the signal ratio;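 as to activation: HeLa cells with beta-lactamase reporter driven by heat shock elements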)
Conditions: HeLa HSE-bla reporter, beta-lactamase ratio, 5 h; series mostly up to 62.6 µM
How it was run: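 HeLa HSE-bla cells, overnight plating; cpd in DMSO 5 h, 37 C; LiveBLAzer B/G FRET substrate 2.5 h RT; fluorescence intensity read.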

SMILES	Potency
C[C@]12CC[C@@H]3c4ccc(OC(=O)N(CCCl)CCCl)cc4CC[C@H]3[C@@H]1CC[C@@H]2O	inactive
CCCCCCCCCBr	inactive
c1ccc2cc3c(cc2c1)-c1cccc2cccc-3c12	5.21 µM (active)
Cc1cc(C)c(C2=C(OC(=O)CC(C)(C)C)C3(CCCC3)OC2=O)c(C)c1	inactive
CC[C@H](C)[C@H]1O[C@]2(C=C[C@@H]1C)C[C@@H]1C[C@@H](C/C=C(\C)[C@@H](O[C@H]3C[C@H](OC)[C@@H](O[C@H]4C[C@H](OC)[C@@H](O)[C@H](C)O4)[C@H](C)O3)[C@@H](C)/C=C/C=C3\CO[C@@H]4[C@H](O)C(C)=C[C@@H](C(=O)O1)[C@]34O)O2	inactive
O=[N+]([O-])c1ccc2ccc3cccc4ccc1c2c34	inactive
Cc1cc(C)cc(OP(=O)(Oc2cc(C)cc(C)c2)Oc2cc(C)cc(C)c2)c1	inactive
CC(C)CC(C)N (stereo not drawn)	inactive
C[C@]12Cc3nonc3C[C@@H]1CC[C@@H]1[C@@H]2CC[C@@]2(C)[C@H]1CC[C@]2(C)O	inactive
ClC1=C(Cl)[C@]2(Cl)[C@H]3[C@H]([C@H]4C=C[C@H]3C4)[C@@]1(Cl)C2(Cl)Cl	inactive
CC(C)OC(=O)C(O)(c1ccc(Cl)cc1)c1ccc(Cl)cc1	inactive
FC(Cl)(Cl)Cl	inactive
C[C@@H]1O[C@@H](O[C@H]2C[C@@H](O)[C@]3(CO)[C@H]4[C@H](O)C[C@]5(C)[C@@H](C6=CC(=O)OC6)CC[C@]5(O)[C@@H]4CC[C@]3(O)C2)[C@H](O)[C@H](O)[C@H]1O	inactive
O=C1NCN(c2ccccc2)C12CCN(CC1COc3ccccc3O1)CC2 (stereo not drawn)	inactive
CCCCCCCCCCCCBr	inactive

Reference: PubChem BioAssay (Tox21)
